Hits are enriched below; roughly 19% of the tested compounds scored in any of these assays.
IL1B secr inh: qHTS for Inhibitors of Inflammasome Signaling: IL-1-beta AlphaLISA Primary Screen; AID 743279, 2014; activity change, % at 57.5 µM; THP-1 LPS/ATP IL-1B secretion, AlphaLISA, 16 h; hits give low values; 360,000 compounds, 4.7% hits; in the data active = activity change below about -50%; inconclusive = mostly about -30% to -49%; also: % is scaled to controls: 0 for no effect and ±100 for the full control effect
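THP-1 cells pretreated 1 hr with compounds (up to 57.5 uM final), then stimulated with LPS (250 ng/mL final) plus ATP (1.25 mM final); secreted IL-1B measured by AlphaLISA after 16 hr, decreased signal indicating inhibition.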
DT40 TDP1 CPT: qHTS for Inhibitors of human tyrosyl-DNA phosphodiesterase 1 (TDP1): qHTS in cells in presence of CPT; Potency, µM (top dose mostly 46.2 µM), inactives show top-dose activity change, negative = growth inhibition, usual class: inhibitors; chicken DT40 Tdp1-/-;hTDP1 cells + 20 nM CPT, ATP luminescence, 48 h; 420,000 compounds, 12% hits; AID 686979, 2013; also: potency is read from the fitted curve at half-maximal effect; % is scaled to controls: 0 for no effect and ±100 for the full control effect; nearly all actives have a fitted effect of over 55% in size
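Chicken DT40 Tdp1-/- cells complemented with human TDP1, 400 cells/well, exposed to compounds plus 20 nM camptothecin for at least 48 h at 37 C; viability read as ATP content by CellTiter-Glo luminescence.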
TDP1 block: qHTS Assay for Inhibitors of Tyrosyl-DNA Phosphodiesterase (TDP1); 350,000 compounds, 0.28% hits; Potency, µM (doses to about 130 µM), without a hit: top-dose activity change, negative = inhibition, most hits filed as inhibitors; recombinant TDP1, AlphaScreen DNA substrate cleavage; also: potency is read from the fitted curve at half-maximal effect; % is scaled to controls: 0 for no effect and ±100 for the full control effect; nearly all actives have a fitted effect of over 40% in size
Target sequence (Q9NUW8 whole entry, looked up): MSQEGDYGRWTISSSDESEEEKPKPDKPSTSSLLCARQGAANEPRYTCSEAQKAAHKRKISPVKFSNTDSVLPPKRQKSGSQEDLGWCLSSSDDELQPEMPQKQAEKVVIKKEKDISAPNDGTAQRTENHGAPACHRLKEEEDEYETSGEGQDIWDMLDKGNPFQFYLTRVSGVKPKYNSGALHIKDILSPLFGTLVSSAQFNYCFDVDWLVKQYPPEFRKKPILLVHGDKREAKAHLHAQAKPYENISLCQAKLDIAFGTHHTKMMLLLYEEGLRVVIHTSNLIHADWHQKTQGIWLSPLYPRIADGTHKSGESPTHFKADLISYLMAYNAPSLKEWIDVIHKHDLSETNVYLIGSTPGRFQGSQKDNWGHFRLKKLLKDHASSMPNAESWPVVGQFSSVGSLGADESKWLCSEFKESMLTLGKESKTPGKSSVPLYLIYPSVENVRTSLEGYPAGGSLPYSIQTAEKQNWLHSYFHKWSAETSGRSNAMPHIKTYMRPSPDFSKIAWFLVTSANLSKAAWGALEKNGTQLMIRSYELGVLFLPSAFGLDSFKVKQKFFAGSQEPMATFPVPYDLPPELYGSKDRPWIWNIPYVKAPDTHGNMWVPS
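Compounds were preincubated with Tdp1 (1 nM final) for 15 min at room temperature before substrate (15 nM final) started a 5 min reaction; beads (10 ug/ml final) were then added for 10 min before AlphaScreen detection.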
TGFb SMAD3 inh: qHTS for Inhibitors of TGF-b | Potency, µM (series often up to 46.1 µM), for the others: at the top dose activity, negative = inhibition, actives largely listed as inhibitors | 410,000 compounds, 1.2% hits | HepG2 CAGA-GFP TGF-b/SMAD3 reporter, GFP fluorescence, 18 h; TGF-beta stimulated, 500 pg/mL final; also: potency is read from the fitted curve at half-maximal effect; % is scaled to controls: 0 for no effect and ±100 for the full control effect; nearly all actives have a fitted effect of over 65% in size
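Smad-responsive CAGA-GFP expression was quantified in HEPG2 cells exposed to compounds and 500 pg/mL final TGF-beta for 18 h at 37 degrees C; unstimulated wells defined full inhibition.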
TDP1 cell noCPT: qHTS for Inhibitors of human tyrosyl-DNA phosphodiesterase 1 (TDP1): qHTS in cells in absence of CPT | DT40 Tdp1-/- hTDP1 cells, no CPT, ATP luminescence, 48 h | Potency, µM (doses to about 46.2 µM), for the others: at the top dose activity change, negative = growth inhibition, usual class: inhibitors | 420,000 compounds, 15% hits | AID 686978, 2013; also: potency is read from the fitted curve at half-maximal effect; % is scaled to controls: 0 for no effect and ±100 for the full control effect; nearly all actives have a fitted effect of over 55% in size
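Compound effects on proliferation are scored in DT40 Tdp1-/-;hTDP1 cells in the absence of CPT. ATP levels (CellTiter-Glo luminescence) are recorded after a ≥48 hr, 37 °C incubation.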
HepG2 tox: qHTS for Inhibitors of TGF-b: Cytotox Counterscreen; HepG2 CAGA-GFP viability, ATP luminescence, 18 h; Potency, µM (highest dose often 46.1 µM), without a hit: top-dose activity change, negative = cytotoxicity, usual class: cytotoxic; 410,000 compounds, 0.76% hits; also: potency is read from the fitted curve at half-maximal effect
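HepG2 CAGA-GFP cells (1000/well, DMEM with 1% FBS) received compound, then TGF-beta at 500 pg/mL final, and were incubated 18 hours at 37 degrees C. Viability was read by CellTiter-Glo luminescence. Media-only wells were set as complete cell-killing and DMSO as no toxicity.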
Active calls of the source: *; u = inconclusive; x = not tested or not shown; [ ] = remark or other dose. Unless noted, calls follow the shape of the dose curve; as a rule, active = well fitted curve in the direction sought with a large enough effect; inconclusive = small, poorly fitted or top-dose-only effect, or another doubt; inactive = no such curve, though single readings can be large; an effect the other way counts as inactive or inconclusive.

SMILES	IL1B secr inh	DT40 TDP1 CPT	TDP1 block	TGFb SMAD3 inh	TDP1 cell noCPT	HepG2 tox
O=C(Nc1ccccc1)Nc1nc(-c2ccc(F)c(F)c2)cs1	14.9	5.8µM*	x	u	2.91µM*	4.4%
COc1ccc(NC(=O)c2cnc(SCC(=O)NCCc3ccccc3)n(C)c2=O)cc1	12.2	u	x	-9.6%	-27.4%	-26.0%
COc1ccc(-c2cc(-c3ccc(O)cc3)nc(N)c2C#N)cc1	-12.1	u	x	-15.5%	23.1µM*	-28.7%
N=C(N)SCc1ccc(Cl)c2ccccc12	-101.1*	u	x	u	u	-38.5%
O=C(CC1SC(=O)N(c2ccccc2)C1=O)Nc1cccc2ccccc12 (stereo not drawn)	-0.4	3.26µM*	x	-17.4%	5.17µM*	10.7%
Cc1ccccc1C(=O)NNS(=O)(=O)c1ccc(F)cc1	-20.7	1.4%	x	4.8%	-1.2%	3.4%
CCC(Sc1nc2cc3c(cc2c(=O)n1CCCC(=O)NCc1ccc2c(c1)OCO2)OCO3)C(=O)NCCCOC (stereo not drawn)	x	-4.3%	0.5%	u	-15.8%	-24.5%
CC(=O)Nc1ccc(S(=O)(=O)NCCc2ccc3c(c2)OCCO3)cc1	16.6	-11.0%	x	-0.2%	1.3%	15.8%
Cc1cc(C(=O)Nc2ccc(-n3c(C)nc4ccccc4c3=O)cc2)ccc1[N+](=O)[O-]	x	u	2.6%	-13.9%	u	-1.7%
Cc1nnsc1-c1onc(C)c1C(=O)Nc1cc(Cl)cc(Cl)c1	u	u	1.3%	15.8µM*	-100.5%	-60.5%
CCn1c(SCC(=O)NC(C)(C)C)nnc1-c1ccncc1	2.8	-2.4%	2.5%	-3.1%	9.3%	2.1%
CCOCCCn1c(SCC(=O)Nc2ccccc2OC)nc2c(oc3ccccc32)c1=O	x	u	-2.0%	-13.0%	25.9µM*	-8.8%
CCCCCn1c(NCc2ccco2)nc2ccccc21	-24.8	-6.3%	1.3%	-12.9%	u	15.1%
CCN(c1ccccc1)S(=O)(=O)c1ccc(OC)c(NC(=O)C2CC(=O)N(Cc3ccccc3)C2)c1 (stereo not drawn)	-53.8*	u	3.1%	-20.1%	u	-11.4%
NC(Cc1ccc(Cl)cc1)c1csc(NC(=O)NCC2CCCCC2)n1 (stereo not drawn)	0.0	10.3µM*	x	u	8.2µM*	12.6µM*
CCOC(=O)c1c(NC(=O)/C=C/c2ccc(C)cc2)sc(C(C)=O)c1C	x	-3.4%	1.3%[12.3 µM]	-15.4%	-5.9%	-6.7%
CN(C)/C=C/C(=O)/C=C/c1ccc(Cl)cc1Cl	u	6.6%	7.5%	-16.0%	-7.6%	-39.3%
CCc1ccc(-n2nc3ccc(NC(=O)c4cc(Cl)c(OC)c(Cl)c4)cc3n2)cc1	x	u	0.6%	-1.9%	u	1.9%
N=c1c2c(-c3ccccc3)c(-c3ccccc3)n(Cc3ccco3)c2ncn1Cc1ccccc1	-14.8	-26.8%	5.9%	-4.7%	-9.2%	-23.5%
CC(=O)c1ccc(S(=O)(=O)N2CCn3cccc3C2c2ccc(F)c(F)c2)cc1 (stereo not drawn)	x	u	5.2%	-10.7%	20.6µM*	-14.6%
COc1cc(/C(C)=C/c2ccccc2)c2c(c1)oc1ccccc12	x	u	x	-13.2%	14.1µM*	-14.5%
Cn1c(CCN2CCN(c3ccccn3)CC2)nc2cc(NS(=O)(=O)c3ccccc3)ccc21	-4.0	u	4.9%	u	13µM*	2.7%
COc1ccc(Cn2c(O)c(C=Nc3ccc(C)cc3)c3ccccc3c2=O)cc1	-12.5	-3.0%	8.2%	0.3%	-21.0%	3.9%
O=C(NCc1ccccc1Br)c1cnc2sc(N3CCCCCC3)nn2c1=O	x	23.1µM*	0.6%	-24.8%	4.11µM*	-4.1%
CCN1CCN(CCNC(=O)c2ccc3c(c2)N(Cc2cccc(Cl)c2)C(=O)c2ccccc2S3=O)CC1 (stereo not drawn)	-55.4*	-16.6%	1.1%	-0.5%	-2.5%	-18.1%
SMILES	IL1B secr inh	DT40 TDP1 CPT	TDP1 block	TGFb SMAD3 inh	TDP1 cell noCPT	HepG2 tox
COc1ccc(C(=O)Sc2ccc(Cl)cc2)cc1OC	-83.6*	8.2µM*	1.0%	31.0%	11.6µM*	-19.6%
CCN(CC(=O)Nc1ccccc1OC)C(=O)CCOc1ccc(C(C)(C)C)cc1	0.7	u	x	-29.6%	u	-23.2%
CCOC(=O)c1cnc(SCC(=O)Nc2cc(C(F)(F)F)ccc2N2CCOCC2)nc1N	0.9	-25.3%	5.5%	8.6%	-11.3%	15.3%
Cc1c(Cc2ccccc2)c(=O)oc2cc(OC(C)C(=O)NCC3CCC(C(=O)O)CC3)c(Cl)cc12 (stereo not drawn)	28.7	-12.2%	x	-0.8%	-10.3%	-4.0%
CCOC(=O)CSc1nnc2n(-c3ccccc3)c(=O)c3c4c(sc3n12)COC(C(C)C)C4 (stereo not drawn)	x	u	x	32.7%	u	16.7%
COc1ccc(Nc2nc(C)c3ccccc3n2)cc1	-23.9	-12.2%	9.3%	13.6%	-25.9%	-22.5%
c1ccc(OCCCn2ccnc2)cc1	-0.6	-0.6%	x	12.5%	-4.0%	-2.4%
CC(=O)Nc1ccc(CNc2nc(NCc3cccs3)nc3ccsc23)cc1	33.3	-9.1%	x	-16.9%	-25.8%	0.9%
COc1ccc(N2CCN(S(=O)(=O)c3ccc(-c4cc(C(F)(F)F)on4)s3)CC2)cc1	x	7.1%	5.3%	u	-4.7%	-17.5%
O=[N+]([O-])c1nn(-c2ccccc2)n(O)c1=NC1CCN(Cc2ccccc2)CC1	u	3.26µM*	0.0%	u	9.2µM*	-72.1%
Brc1cc(-c2ccccc2)nc(-c2ccccc2)n1	-84.3*	5.1%	x	-9.4%	-16.4%	-164.5%
